Results on 8 compounds are retold here after PubChem BioAssay (NCI).

The structures appear in SMILES notation. The panel holds about 83,000 compounds, 20% with a hit somewhere; the sample as a whole holds those more often.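 Compound tested at a single concentration for 48 hours in 96-well plates; a percent growth value below 10 was scored as active.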 Values without a mark were called inactive. Active and inactive are the calls of the source.

Common to all, as to test: NCI-60 one-dose screen, 48 h (100 = growth as untreated, 0 = no growth, -100 = all killed)
Details in all cases: 10 µM unless noted

Assay [1] relates to SK-MEL-2 melanoma.
Assay [2] has as its system EKVX NSCLC.
Assay [3] relates to SN12C renal.
Assay [4] relates to UO-31 renal.
Assay [5] relates to TK-10 renal.
Assay [6] deals with ACHN renal.
Assay [7] deals with CAKI-1 renal.
Assay [8] deals with A498 renal.
The subject of assay [9] is CCRF-CEM leukemia.
Assay [10] concerns MOLT-4 leukemia.
In assay [11] the test system is SR leukemia.
The subject of assay [12] is RPMI-8226 leukemia.
For assay [13], the system named is OVCAR-8 ovarian.
Assay [14] relates to OVCAR-5 ovarian.
Assay [15] has as its system OVCAR-4 ovarian.
For assay [16], the system named is SK-OV-3 ovarian.
The test system of assay [17] is IGROV1 ovarian.
Assay [18] has as its system OVCAR-3 ovarian.
The subject of assay [19] is HS 578T breast.
Assay [20] has as its system NCI/ADR-RES ovarian.

Consider `Cn1ccc(=O)nc1`, for which the growth in assay [1] was 12.7%; in [2], 130%; in assay [3] it was 81.5%; in assay [4] it was 73.4%; in assay [5] it was 94.9%; in assay [6] it was -4.04% (active). In addition, the growth in [7] was 73.4%; in assay [8], 98.1%; in [9], 86.7%; in assay [10] it was 74.6%; in assay [11], 68.7%; in assay [12], 101%. Moreover, the growth is 78.7% in assay [13]; 74.5% in assay [14]; 76.1% in assay [15]; 93% in [16]; 79% in assay [17]; 115% in assay [18]. In addition, the growth in assay [19] is 132%; in [20], 93.4%.
In the case of `CCOC(=O)c1c(C)nc2c(c1N)CC(=O)N2Cc1ccc(OC)cc1`, the growth is 51.2% in [1]; 47.7% in assay [2]; 41.1% in assay [3]; 33.8% in assay [4]; 0.0562% (active) in assay [5]; 28.4% in [6]. Besides, the growth in assay [7] was 76.4%; in [8], 63.5%; in [9] it was 117%; in [10] it was 90.3%; in assay [11] it was 56.2%; in assay [12], 67.1%. Further, the growth is 13.6% in assay [13]; 80.4% in [14]; 7.06% (active) in assay [15]; 8.96% (active) in [16]; 46.4% in [17]; 16.4% in [18]. Also, the growth in assay [19] is 29.4%; in [20], 34.4%.
For `O=C(C1CCCCC1)[C@@H]1[C@]2(C(=O)NC3CCCCC32)[C@@H]2CCCN2[C@@]12C(=O)NC1CCC(Cl)CC12` (stereo not given in full), the growth is -79.2% [100 µM] (active) in assay [1]; -89.5% [100 µM] (active) in assay [2]; -80% [100 µM] (active) in [3]; -73% [100 µM] (active) in [4]; -81.1% [100 µM] (active) in assay [5]; -97.8% [100 µM] (active) in assay [6]. In addition, the growth is -82.7% [100 µM] (active) in assay [7]; -94.8% [100 µM] (active) in [8]; -49% [100 µM] (active) in assay [9]; -57.3% [100 µM] (active) in assay [10]; -68.6% [100 µM] (active) in [11]; -33.6% [100 µM] (active) in assay [12]. Also, the growth in assay [13] was -64.3% [100 µM] (active); in assay [14], -89.5% [100 µM] (active); in assay [15], -79.6% [100 µM] (active); in assay [16] it was -94.1% [100 µM] (active); in assay [17] it was -70.3% [100 µM] (active); in [18], -91.9% [100 µM] (active). In addition, the values for the growth in assay [19] and in [20] were -43.6% [100 µM] (active) and -68.2% [100 µM] (active), respectively.
For `CCn1c(-c2cc3c([nH]c4ccccc43)c(-c3cccc(O)c3)n2)n[nH]c1=S`, the growth was -22.2% (active) in [1]; 56.9% in assay [2]; 63.6% in assay [3]; 47.3% in [4]; 9.38% (active) in [5]; 61.1% in assay [6]. For the same compound, the growth in assay [7] was 47.9%; in assay [8] it was 35%; in assay [9], 28%; in [10] it was 25.6%; in assay [11], -3.76% (active); in assay [12], 19.3%. The growth in assay [13] is 40.8%; in assay [14], 98.1%; in assay [15] it was 54.8%; in [16], 55.8%; in assay [17], 53.7%; in assay [18], 28.9%. Moreover, the results for the growth in assay [19] and in [20] were 28.1% and 64.8%, respectively.
For `CCOC(=O)C#Cc1c(C(=O)OCC)nnn1Cc1ccc(C(F)(F)F)cc1`, the growth was 97.1% in assay [1]; 93.6% in assay [2]; 57.7% in assay [3]; 1.49% (active) in assay [4]; 8.7% (active) in [5]; -25.4% (active) in assay [6]. In addition, the growth was 0.164% (active) in [7]; 104% in [8]; 8.84% (active) in assay [9]; 25.1% in [10]; -1.42% (active) in assay [11]; 7.43% (active) in [12]. Further, the growth in [13] was 69%; in [14], 91.2%; in [15] it was 67.1%; in assay [16], 99.7%; in assay [17], 81.8%; in assay [18], 13.6%. For the same compound, the results for the growth in [19] and in assay [20] were 113% and 97.1%, respectively.
For `CC1CCN(C(=O)CCCl)c2ccccc21` (stereo not given), the growth in [1] was 109%; in assay [2], 144%; in assay [3], 99.7%; in [4], 75.8%; in [5], 95.7%; in assay [6], 117%. Further, the growth in assay [7] was 119%; in assay [8], 95.8%; in assay [9], 104%; in [10] it was 118%; in assay [11], 113%; in assay [12] it was 114%. Moreover, the growth was 96.6% in [13]; 129% in assay [14]; 103% in [15]; 112% in assay [16]; 96.9% in assay [17]; 115% in assay [18]. The values for the growth in [19] and in [20] were 87.5% and 98%, respectively.
With `CCCCNC(=O)Oc1ccc(/C(=C(/C)Cc2ccc(OC)cc2)c2ccc(OCCN3CCCCC3)cc2)cc1`, the growth in assay [1] was 113%; in assay [2] it was 76.3%; in assay [3], 73.9%; in [4], 51%; in assay [5] it was 84.4%; in assay [6] it was 91.3%. Further, the growth is 83.6% in assay [7]; 96.3% in [8]; 42.8% in assay [9]; 33.6% in assay [10]; -40.5% (active) in assay [11]; 32.3% in [12]. Besides, the growth in assay [13] is 84.7%; in assay [14], 84.5%; in assay [15], 69.3%; in [16], 95.5%; in assay [17], 84.5%; in assay [18], 77.1%. Also, the growth was 72.9% in assay [19] and 81.9% in assay [20].
For the compound `Cc1c2cccnc2c(C)c2c1c1cc(CO)ccc1n2C`, the growth was 29.9% in assay [1]; 20.3% in assay [2]; 14.7% in [3]; 17.9% in assay [4]; 26.7% in [5]; 13.9% in assay [6]. Moreover, the growth was 7.09% (active) in assay [7]; -81.1% (active) in assay [8]; 29.9% in assay [9]; 22.9% in assay [10]; 14.3% in assay [11]; 23.1% in assay [12]. In addition, the growth is 28.6% in assay [13]; 2.92% (active) in assay [14]; 33.3% in assay [15]; 43.1% in assay [16]; 4.27% (active) in assay [17]; 25.2% in [18]. Moreover, the values for the growth in [19] and in assay [20] were 47.6% and 24.2%, respectively.
